Source: PubChem BioAssay (National Center for Advancing Translational Sciences (NCATS))
The list is not random: actives were taken first. Their share in the collection is about 3.3%.
LmPK inhibitor = LmPK (Leishmania mexicana) enzyme inhibition | Q27686 | purified LmPK, Kinase-Glo ATP luminescence, 1 h | Potency, µM (top dose mostly 57.5 µM), inactives show at the highest dose activity change, negative = inhibition, hits mostly inhibitors | 290,000 tested, 0.37% active | AID 1721; note: potency is the fitted concentration of half-maximal effect; % is set by controls: 0 for no effect and ±100 for the full control effect
Target sequence (Q27686 whole entry, looked up): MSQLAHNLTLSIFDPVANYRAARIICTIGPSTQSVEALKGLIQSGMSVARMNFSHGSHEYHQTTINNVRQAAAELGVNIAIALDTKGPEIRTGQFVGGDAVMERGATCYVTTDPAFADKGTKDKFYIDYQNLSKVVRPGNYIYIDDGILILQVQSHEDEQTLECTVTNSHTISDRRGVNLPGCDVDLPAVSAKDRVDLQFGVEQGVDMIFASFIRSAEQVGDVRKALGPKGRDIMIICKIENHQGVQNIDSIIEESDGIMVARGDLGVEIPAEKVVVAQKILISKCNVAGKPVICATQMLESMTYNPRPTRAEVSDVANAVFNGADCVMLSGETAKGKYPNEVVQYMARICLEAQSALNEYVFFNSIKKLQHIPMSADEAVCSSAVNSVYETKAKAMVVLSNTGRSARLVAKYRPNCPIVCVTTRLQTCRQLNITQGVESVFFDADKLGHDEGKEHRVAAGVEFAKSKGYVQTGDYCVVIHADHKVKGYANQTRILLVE
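Purified LmPK (0.1 nM) with 0.5 mM PEP and 0.1 mM ADP in imidazole buffer pH 7.2 with MgCl2/KCl, 1 h at room temperature. ATP formed was read by luciferase luminescence and normalized to no-enzyme and uninhibited controls.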
NS1 function inh = influenza NS1 inhibition. Potency, µM (titrated, usually from 46.1 µM), for inactives: at the top dose activity, positive = more growth. 270,000 tested, 0.4% active. AID 2326; calls by dose curve; note: potency is the fitted concentration of half-maximal effect; actives are rising curves; nearly all actives have a fitted effect of over 50% in size
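OD600 was taken as the measure of yeast growth restored by compound in an NS1-expressing S. cerevisiae strain. Cells had been washed out of glucose medium and diluted 1:100 into galactose -URA medium, pH 6.0.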
Sm TGR inh = inhibitors of Schistosoma mansoni thioredoxin glutathione reductase | AID 485364 | Q962Y6 | purified TGR, DTNB reduction, TNB absorbance 405 nm | 360,000 tested, 3% active | Potency, µM (top dose mostly 114 µM), inactives show top-dose activity change, negative = inhibition, hits mostly inhibitors; note: potency is the fitted concentration of half-maximal effect; % is set by controls: 0 for no effect and ±100 for the full control effect; nearly all actives have a fitted effect of over 60% in size
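Kinetic colorimetric format: TGR-catalysed, NADPH-driven DTNB reduction monitored via TNB absorbance. Enzyme dispensed at 20 nM; compound exposure 15 min at room temperature before reaction start.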
SARS PLpro yeast-1 = SARS-CoV PLP inhibition in yeast | S. cerevisiae expressing SARS-CoV PLpro, growth rescue | Potency, µM (titrated, usually from 32.9 µM), without a hit: at the top dose activity, positive = growth rescue, hits mostly activators | 330,000 tested, 0.19% active | AID 485353; calls by dose curve; note: potency is the fitted concentration of half-maximal effect; 0% is about no effect; nearly all actives have a fitted effect of over 55% in size
Tb PYK inh = inhibitors of Trypanosoma brucei pyruvate kinase | Q57TT1 | TbPYK enzyme, Kinase-Glo Plus ATP luminescence, 45 min | Potency, µM (titrated, usually from 76.8 µM), inactives show top-dose activity, negative = inhibition, most hits filed as inhibitors | 410,000 tested, 0.12% active | AID 624173; note: potency is the fitted concentration of half-maximal effect; % is set by controls: 0 for no effect and ±100 for the full control effect; nearly all actives have a fitted effect of over 50% in size
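Luminescence from Kinase-Glo Plus, added after a 45-minute room-temperature reaction, served as the end-point read-out. The enzyme and substrate were preincubated with compound before ADP (130 uM final) initiated turnover. Concentration-effect curves came from normalized qHTS data.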
RE007 growth inh = less growth of the S. pombe RE007 Vpr strain; S. pombe RE007 Vpr strain, BacTiter-Glo ATP luminescence, 24 h; 360,000 tested, 0.21% active; AID 651644; Potency, µM (top dose mostly 92.2 µM), without a hit: top-dose activity change, negative = less growth, actives largely listed as inhibitors; active = well fitted falling curve with a large enough effect; inconclusive = small, poorly fitted or top-dose-only effect; inactive = no such curve, though single readings can be large or run the other way; note: potency is the fitted concentration of half-maximal effect; % is set by controls: 0 for no effect and ±100 for the full control effect; nearly all actives have a fitted effect of over 50% in size
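Fission yeast strain RE007, carrying one chromosomally integrated HIV-1 vpr copy, was seeded at OD 0.01 in PMG+AL medium with 23 nL pinned compound. After 24 h at 30 °C and 99% humidity, viability was read by BacTiter-Glo luminescence.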
SARS PLpro yeast-2 = Inhibits SARS-CoV PLP in yeast, hit validation. shares compounds with SARS PLpro yeast-1. yeast expressing SARS-CoV PLpro, growth phenotype rescue. calls only. 1,000 tested, 19% active. AID 652038; call rule not given here
Starred values were filed as active, the others as inactive; i = inactive; ? = inconclusive; · = no result given; + = active, no number; [ ] = remark or other dose. Unless noted, calls come from the whole dose curve; as a rule, active = well fitted curve in the direction sought with a large enough effect; inconclusive = small, poorly fitted or top-dose-only effect, or another doubt; inactive = no such curve, though single readings can be large; an effect the other way counts as inactive or inconclusive.

SMILES | LmPK inhibitor | NS1 function inh | Sm TGR inh | SARS PLpro yeast-1 | Tb PYK inh | RE007 growth inh | SARS PLpro yeast-2
Cc1cccc(NC(=S)NC2CCCC2)c1 | -4% | 10% | -1% | ? | -1% | -22% | +
O=C(NNC1=C(C(=O)C(F)(F)F)CCC1)c1cccc(O)c1 | 4% | 7% | -14% | 14µM* | -1% | 27% | i
O=C(NCc1ccccc1)C(=O)NCC(c1ccco1)S(=O)(=O)c1ccccc1 (configuration not stated) | · | · | ? | · | -14% | · | ·
Cc1cc(-n2ccnc2)n2c(nc3ccccc32)c1C#N | 3% | 5% | 5% | ? | -3% | 15% | ?
CC(C)(C)c1nnc(N/N=C/c2ccccc2O)n(N)c1=O | 1% | -34% | -20% | 3.2µM* | -6% | -27% | i
CCOC(=O)N1CCN(C(=O)CSCC(=O)Nc2nc(-c3ccc(Cl)s3)cs2)CC1 | -1% | -13% | -6% | 13µM* | 0% | 10% | ?
Cc1cccc(Nc2c(-c3cccs3)nc3nc(C)cc(C)n23)c1 | · | · | 0% | · | -5% | · | ·
CCN1C(C(=O)c2ccccc2)=C(OC(=O)c2ccc(Cl)cc2)c2ccccc2S1(=O)=O | · | · | -1% | · | -5% | · | ·
Cc1ccc(C(O)(C(=O)NNc2ccc3ccccc3n2)c2ccc(C)cc2)cc1 | 4% | 15% | ? | ? | -5% | 5% | i
O=C(Cn1c(=O)oc2ccccc21)NCc1ccccc1Cl | · | · | 6% | · | -4% | · | ·
Cc1ccc(N(C(=O)c2ccc3c(c2)OCO3)C2C=CS(=O)(=O)C2)cc1C (configuration not stated) | -9% | 5% | -24% | · | 3% | -15% | i
CC1CCCC(NC(=O)COc2ncnc3ccccc23)C1C (configuration not stated) | · | · | · | ? | 5% | -7% | i
O=C1COc2ccc(-c3cc(-c4ccc(F)cc4)c4c(n3)-c3ccccc3OC4)cc2N1 | · | · | 0% | · | -7% | · | ·
CCOc1cc2sc(N3CCC(C(=O)Nc4ccccc4Cl)CC3)nc2cc1Br | · | · | 6% | · | 4% | · | ·
CCCCCC(=O)NNC(=S)NC(=O)c1cccc([N+](=O)[O-])c1 | 0% | -9% | 1.6µM* | 11µM* | ? | · | i
Cc1ccc(NC(=O)c2nc[nH]c2C(=O)NCCCCCCNC(=O)c2[nH]cnc2C(=O)Nc2ccc(C)cc2)cc1 | · | · | · | 13µM* | 1% | 0% | i
C[C@@H](C(=O)NCc1ccccc1)[C@@H]1C[C@@]1(C)[C@@H](NC(=O)OCc1ccccc1)c1ccccc1 | 2% | 50% | 0% | -5% | 2% | 1% | ·
Cc1cccc(N2CCN(C(=O)CN3C(=O)COc4ccc(S(=O)(=O)N5CCCC5)cc43)CC2C)c1 (configuration not stated) | · | · | -20% | · | 4% | · | ·
Cc1ccccc1NC(=O)CSc1nc(-c2ccccc2)cn1-c1ccccc1F | · | · | 0% | · | 0% | · | ·
COC(=O)c1ccccc1NC(=O)c1cc(C)nc2c1c(C)nn2-c1ccc(C)cc1 | · | · | 4% | · | 4% | · | ·
O=C(Nc1cccc(-c2nn[nH]n2)c1)c1csc2c1CCCC2 | 5% | 16% | -5% | ? | 3% | -3% | i
Oc1ccc2c3c1OC1C(O)C=CC4[C@@H](C2)NCC[C@]314 (some centres not stated) | · | · | · | · | -7%[157 µM] | · | ·
Cc1c(C(=O)Oc2ccc(F)cc2)sc2ncn(Cc3cccc(F)c3)c(=O)c12 | 0% | -3% | -2% | ? | 4% | -3% | i
Cc1cc(Cl)ccc1OCC(=O)OCC(=O)Nc1ccc(F)c([N+](=O)[O-])c1 | 0% | -77% | 4% | -83% | -9% | -18% | ·
O=S(=O)(Cc1cnc(Cl)s1)c1ccccc1 | -5% | 1% | 0% | 13µM* | 1% | 2% | i
SMILES | LmPK inhibitor | NS1 function inh | Sm TGR inh | SARS PLpro yeast-1 | Tb PYK inh | RE007 growth inh | SARS PLpro yeast-2
C[N+](C)([O-])Cc1cc(-c2ccccc2)ccc1O | · | -2% | · | · | · | · | ·
CCOC(=O)CC(NC(=O)c1ccco1)c1ccc(OC)cc1 (configuration not stated) | -4% | -10% | 9% | ? | -12% | 10% | i
COc1ccc(OC)c(N2Cc3ccccc3C2)c1 | 3% | ? | ? | 10% | -8% | -10% | ·
CC(=O)Nc1ccc(S(=O)(=O)Nc2cccc(-c3ccc(N4CCC(C)CC4)nn3)c2)cc1 | · | · | -4% | · | -6% | · | ·
COc1cccc(NC(=O)c2cc(-c3ccc(OC)cc3OC)nc3ccccc23)c1 | · | · | · | · | -17% | 0% | ·
S=c1[nH]nc(-c2ccncc2)n1/N=C/c1ccccc1 | 0% | 17% | -3% | ? | ? | 4% | i
COc1ccccc1NC(=O)c1ccc(S(=O)(=O)N2CCCC2)cc1 | 9% | -14% | 11% | -2% | -4% | 5% | ·
COc1ccc(CCNC(=O)CCn2c(=O)c3cccn3c3ccc(F)cc32)cc1OC | · | · | -3% | · | -3% | · | ·
CCCc1cc(=O)n2[nH]c(NCc3ccccc3OC)nc2n1 | · | · | -1% | · | -2% | · | ·
Cc1ccc(S(=O)(=O)N/N=C\c2ccc([N+](=O)[O-])o2)cc1C | -9% | -10% | -2% | -2% | -11% | -12% | ·
O=C(c1ccccc1)C1OC1C(=O)c1ccccc1 (configuration not stated) | · | · | · | · | 0% | -26% | ·
CC1CC1C(=O)N(C)CC(=O)Nc1ccc(Cl)c(C(F)(F)F)c1 (configuration not stated) | · | · | -2% | ? | 2% | 1% | i
O=C(c1ccc(F)cc1)c1cn(Cc2ccccc2)c2cc3c(cc2c1=O)OCO3 | · | · | 3% | · | 3% | · | ·
CCc1cccc(NC(=O)Nc2csc3c2CCCC3)c1 | · | · | 6% | · | 2% | · | ·
CC(C)(C)c1[nH]nc2c1C(c1ccoc1)C(C#N)=C(N)O2 (configuration not stated) | 4% | 6% | 5% | 2% | 1% | 0% | ·
O=C(CN1C(=O)C2C3C=CC(C3)C2C1=O)NCc1ccccc1 (configuration not stated) | -3% | 4% | 12% | ? | -4% | 0% | i
COC(=O)[C@@H](NC(=O)N1CCc2nc(COc3ccccc3)c3c(c2C1)CO[C@@H](C)C3)C(C)C | -2%[11.5 µM] | · | · | · | · | · | ·
